# NS1 inh = qHTS Assay for Inhibitors of Influenza NS1 Protein Function. Potency, µM (doses to about 46.1 µM), inactives show at the top dose activity, positive = more growth. 0.4% of 270,000 active; calls by dose curve; further: potency means the concentration at half of the fitted maximal effect; actives are rising curves; nearly all actives have a fitted effect of over 50% in size
#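 S. cerevisiae expressing influenza A NS1, grown in glucose, washed, then diluted 1:100 into pH 6.0 -URA galactose medium with 23 nl compound. Growth recovery read as OD600; NS1-free strain serves as control.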
# Cycloheximide cs = Cycloheximide Counterscreen for Small Molecule Inhibitors of Shiga Toxin; cell reporter, cycloheximide protein synthesis inhibition counterscreen; max response, %; 12% of 300,000 active; in the data active means max response mostly above about 13%, no sharp cut-off; inactive means mostly below about 14%; further: read at 38.3 µM for the half of the compounds with a filed dose; 0% is about no effect
# Shiga inhibitor = A qHTS for Small Molecule Inhibitors of Shiga Toxin. Vero cells, Shiga toxin protein synthesis inhibition reporter. inhibition, % at 38.7 µM. 9.2% of 290,000 active. AID 2315, 2010; in the data active means inhibition mostly above about 28%, no sharp cut-off; inactive means mostly below about 43%; further: 0% is about no effect
# LmPK inhibitor = qHTS Assay for Inhibitors of Leishmania Mexicana Pyruvate Kinase (LmPK); 0.37% of 290,000 active; Potency, µM (doses to about 57.5 µM), for inactives: top-dose activity change, negative = inhibition, usual class: inhibitors; purified LmPK, Kinase-Glo ATP luminescence, 1 h; AID 1721, 2009; further: potency means the concentration at half of the fitted maximal effect; on the % scale 0 is the no-effect control and ±100 the full control effect
#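 0.1 nM LmPK, 0.5 mM PEP, 0.1 mM ADP; 50 mM imidazole pH 7.2, 7 mM MgCl2, 50 mM KCl; 1 h RT. Kinase-Glo luminescence readout, normalized to no-enzyme (full inhibition) and uninhibited wells.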
# FBPA Giardia inh = qHTS Assay for Inhibitors of Fructose-1,6-bisphosphate Aldolase from Giardia Lamblia; 0.71% of 290,000 active; purified Giardia FBPA; Potency, µM (top dose mostly 59.6 µM), without a hit: top-dose activity, negative = inhibition, actives largely listed as inhibitors; further: potency means the concentration at half of the fitted maximal effect; on the % scale 0 is the no-effect control and ±100 the full control effect; nearly all actives have a fitted effect of over 55% in size
# Target sequence (A8B2U2 whole entry, looked up): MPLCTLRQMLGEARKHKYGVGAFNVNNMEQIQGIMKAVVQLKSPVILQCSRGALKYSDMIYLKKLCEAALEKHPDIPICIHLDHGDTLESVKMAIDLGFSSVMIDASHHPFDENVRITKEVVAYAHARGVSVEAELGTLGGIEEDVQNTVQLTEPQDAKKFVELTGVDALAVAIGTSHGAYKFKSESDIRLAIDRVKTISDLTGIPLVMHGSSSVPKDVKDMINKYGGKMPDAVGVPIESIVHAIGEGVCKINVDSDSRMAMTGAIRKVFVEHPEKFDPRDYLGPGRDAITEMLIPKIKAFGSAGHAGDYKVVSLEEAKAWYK
#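 40 nM FBPA preincubated 10 min at RT with compound (up to 57.5 uM final), then substrate plus GAPDH/TPI/NAD/arsenate coupling and diaphorase/resazurin added. Fluorescence read after 20 min at RT, 525/598 nm.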
# Active calls of the source: *; u = inconclusive; x = no result shown; [ ] = dose if it differs, or a comment. A selection: hits, their analogues and other compounds. The true share with any hit is near 14%. Unless noted, the call rests on the fitted dose curve; in most records, active means well fitted curve in the direction sought with a large enough effect; inconclusive means small, poorly fitted or top-dose-only effect, or another doubt; inactive means no such curve, though single readings can be large; an effect the other way counts as inactive or inconclusive.
SMILES,NS1 inh,Cycloheximide cs,Shiga inhibitor,LmPK inhibitor,FBPA Giardia inh
Cc1cc(Cl)ccc1OCC(=O)Nc1cccnc1,-12%,38*,61*,0%,5%
Cc1cccc(CSCc2ccc(C(=O)O)o2)c1,2%,16*,25,8%,20%
Cc1cc(NC(=O)C2CC(=O)N(c3ccccc3Cl)C2)no1 (configuration not stated),3%,-2,11,-4%,8%
CCCC(=O)c1cc(F)c(N2CCOCC2)cc1C,-10%,13,16,-1%,10%
O=C(NC(=S)N1CCN(Cc2ccccc2)CC1)c1ccco1,1%,0,-2,3%,u
Cc1cc(NC(=O)c2c(Cl)cnn2C)no1,0%,-1,-13,-7%,1%
COc1cc(-c2nnc(CSc3nnc(Nc4ccc(C(C)C)cc4)s3)o2)cc(OC)c1OC,23%,19*,48,0%,-3%
COc1ccc(-c2nnn(Cc3ccccc3)n2)cc1,-24%,44*,86*,-5%,5%
COc1ccc(Br)cc1-c1noc(-c2ccccc2F)n1,7%,-2,-7,4%,1%
Cc1ccc2[nH]cc(CCNS(=O)(=O)c3ccc(F)cc3)c2c1,-5%,-2,-2,1%,-7%
CN(C)CCN(C(=O)c1cccc2ccccc12)c1nc2cc3c(cc2s1)OCO3,-14%,12,25,-1%,u
[O-]/[N+](=C\c1cccc(Br)c1)c1ccccc1,x,44*,82*,-4%,u
Cc1nc(C)n(CC(C)C(=O)N2CCN(S(=O)(=O)c3ccccc3)CC2)n1 (configuration not stated),-4%,1,-3,-5%,-8%
C/C(=N\NC(=O)c1cccc(O)c1)c1ccc(NC(=O)Cc2ccccc2)cc1,-2%,34*,69*,2%,x
CCCC[n+]1cc(/N=C(\[O-])OC)on1,11%,-1,-7,-4%,2%
Cc1ccc(S(=O)(=O)/N=C(/Nc2ccc(F)cc2F)c2ccccc2)cc1,-7%,0,21,7%,x
Cc1ccc(Cn2cccc(NC(=O)c3ccco3)c2=O)cc1,-81%,37*,92*,1%,-3%
O=C(NCCc1ccccc1)C(c1ccccc1F)N(C(=O)c1csnn1)C1CC1 (configuration not stated),-6%,-3,-3,0%,2%
CC(=O)Nc1ccc(S(=O)(=O)N2CCC(C(N)=O)(N3CCCCC3)CC2)cc1,11%,-2,-7,2%,6%
CCOc1cccc(C(=O)NC(=S)Nc2ccccc2)c1,27%,104*,141*,2%,-9%
CCN(CC)c1ccc(C=NCCNS(=O)(=O)c2ccc(C)cc2)cc1,-1%,12,8,1%,-14%
O=C(OCC(=O)N1CCCC1)c1ccc(Cl)c([N+](=O)[O-])c1,2%,7,29,-1%,x
O=C(Nc1ccc(F)cc1)c1cccc2ccccc12,-10%,24*,15,-15%,-10%
O=C(NCc1cccc(Cl)c1)c1ccc2c(c1)OCO2,-8%,21*,41,3%,-2%
CC(Cc1ccccc1)N1C(=O)c2ccccc2C1=O (configuration not stated),-9%,22*,49*,-2%,13%
SMILES,NS1 inh,Cycloheximide cs,Shiga inhibitor,LmPK inhibitor,FBPA Giardia inh
O=C(Nc1ccc(F)cc1)Nc1cnccn1,-3%,13*,17,-5%,2%
CCN1C(=O)c2ccc(C(=O)Nc3ccc4c(c3)OCO4)cc2C1=O,12%,23*,62*,-11%,3%
CCN1CCN(c2oc(COc3ccc(-c4ccccc4)cc3)nc2C#N)CC1,x,20*,2,4%,-7%
C=CCc1cccc(C2NC(C(=O)O)CCC2C)c1 (configuration not stated),x,x,x,x,1%[12.9 µM]
CC(=O)c1ccccc1OCCOCCOCCOc1ccccc1C(C)=O,4%,-1,-10,11%,28%
CCOC(=O)N1CCN(S(=O)(=O)c2ccc(C(=O)Nc3nc4ccccc4s3)cc2)CC1,-2%,-2,11,3%,-1%
Cc1cc(C)c2oc(-c3ccc(Cl)c(NC(=O)c4ccc(C#N)cc4F)c3)nc2c1,0%,48*,39*,2%,0%
O=[N+]([O-])c1ccc(/C=C/c2ccc3ccccc3n2)cc1,x,21*,30,u,-10%
O=C(OCC1COc2ccccc2O1)c1c(F)cccc1F (configuration not stated),-14%,21*,51,-5%,0%
O=C(COc1cccc2ccccc12)N/N=C/c1ccc(Sc2nc3ccccc3s2)o1,8%,12,-3,3%,-7%
C=CCn1c(NCc2ccccc2O)nc2ccccc21,-4%,22*,x,2%,7%
O=C(CCl)Nc1ccc2c(c1)OCO2,x,34*,26,6%,-5%
O=C(N/N=C/c1ccccc1OC(=O)N1CCOCC1)c1cccs1,x,35*,47,-3%,3%
N#CC(C#N)=NNc1ccc(-n2ccc(C(F)(F)F)n2)cc1,-60%,16*,42,-6%,-17%
COc1ccc(-c2cc(C(F)F)n3ncc(C(=O)Nc4c(C)n(C)n(-c5ccccc5)c4=O)c3n2)cc1,6%,-2,-10,9%,5%
COCC(=O)Nc1ccc2c(c1)OCC(=O)N2Cc1ccc(C)cc1,-5%,12*,22,-2%,16%
N[C@@H](C(=O)O)c1ccc(O)c(C(=O)O)c1,x,4,11,x,10%
O=C1C[C@@H](c2ccc(O)cc2)Oc2cc(O[C@@H]3O[C@H](CO)[C@@H](O)[C@H](O)[C@H]3O)cc(O)c21,x,7,-4,x,6%
COc1ccc(-c2noc(CSc3ccccc3)n2)cc1OC,-12%,39*,67*,7%,-2%
O=C(CSc1nnc(COc2ccc(Cl)cc2)o1)N1CCCCC1,-1%,-4,3,-2%,x
Cn1c(Nc2ccccc2)nc2ccccc21,-12%,25*,52,1%,-10%
Cc1ccc(NC(=O)C(c2ccccc2)c2ccccc2)nc1,-60%,-3,8,-1%,3%
COc1ccc(-c2cc(C(=O)NCc3cccnc3)no2)cc1,-3%,43*,73*,-9%,1%
COC(=O)C(C)(C)ONC(=O)Nc1ccc(C)cc1,3%,21*,43*,-1%,5%
NS(=O)(=O)c1cccc(NC(=O)CC(NC(=O)c2ccccc2Cl)c2ccccc2)c1 (configuration not stated),-4%,-4,7,-5%,21%
CCC(c1nnc(SCC(=O)Nc2cc(S(C)(=O)=O)ccc2Cl)n1Cc1ccccc1)N(C)C (configuration not stated),2%,-3,-13,-2%,-8%
Nc1cc(C(=O)OCC(=O)N2CCOCC2)ccc1Cl,9%,35*,58*,-5%,3%
